From PubChem
Many of the other results were omitted from the sample, so hits are more common in it than they were.
IL-1B inflam inh: inflammasome signaling inhibition, IL-1 beta readout; AID 743279; activity change, % at 57.5 µM; hit rate 4.7% among 360,000; THP-1 LPS/ATP IL-1B secretion, AlphaLISA, 16 h; active compounds read low; in the data active = activity change below about -50%; inconclusive = mostly about -30% to -49%
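Secreted IL-1B measured by AlphaLISA bead assay after 16 h compound exposure of THP-1 cells; compounds (final up to 57.5 uM) added 1 h before LPS (250 ng/mL) and ATP (1.25 mM) stimulation; lower signal means less secretion.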
HT1080NT lethal: kills 2HG-producing HT-1080-NT fibrosarcoma cells; HT-1080-NT fibrosarcoma viability, CellTiter-Glo ATP luminescence, 48 h; Potency, µM (series often up to 46.1 µM), hits mostly cytotoxic; hit rate 1.6% among 360,000; AID 686970;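 also: NT is the 2HG producing partner of a matched IDH1 knockdown line; nearly all actives have a fitted effect of over 55% in size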
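A 48-hour cytotoxicity screen used HT-1080-NT cells plated 2 hours before compound delivery. ATP-based CellTiter-Glo luminescence measured viability, normalized to DMSO and no-cell controls.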
ALOX12 inh: blocks human arachidonate 12S-lipoxygenase; Potency, µM (titrated, usually from 108 µM), most hits filed as inhibitors; hit rate 1.1% among 580,000; P18054; purified 12hLO, xylenol orange hydroperoxide absorbance; AID 1671190
Target sequence (P18054 whole entry, looked up): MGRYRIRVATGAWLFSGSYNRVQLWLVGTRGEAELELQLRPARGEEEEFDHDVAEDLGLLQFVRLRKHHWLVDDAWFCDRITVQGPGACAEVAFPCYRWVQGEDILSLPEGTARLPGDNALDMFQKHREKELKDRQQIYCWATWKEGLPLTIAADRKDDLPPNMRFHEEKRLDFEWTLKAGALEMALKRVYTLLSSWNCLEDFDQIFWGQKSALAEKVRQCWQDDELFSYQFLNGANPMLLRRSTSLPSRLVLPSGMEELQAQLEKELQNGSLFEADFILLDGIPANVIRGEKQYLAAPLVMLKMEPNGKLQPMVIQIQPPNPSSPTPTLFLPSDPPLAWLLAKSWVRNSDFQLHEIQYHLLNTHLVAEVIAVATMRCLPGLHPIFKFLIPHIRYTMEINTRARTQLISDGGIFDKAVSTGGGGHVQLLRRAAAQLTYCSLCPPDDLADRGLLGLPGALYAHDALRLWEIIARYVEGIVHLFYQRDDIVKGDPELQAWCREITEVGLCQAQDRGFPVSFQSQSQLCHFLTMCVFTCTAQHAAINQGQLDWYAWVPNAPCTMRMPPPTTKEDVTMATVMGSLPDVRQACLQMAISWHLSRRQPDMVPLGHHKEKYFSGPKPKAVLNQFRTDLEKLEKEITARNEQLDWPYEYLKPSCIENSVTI
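Purified human 12hLO (150 nM final) in 25 mM Hepes, 0.01% Triton X-100, pH 7.0 was preincubated 15 min at room temperature with compound. Then 40 uM arachidonic acid was added, 30 min. Hydroperoxide was read by Fe-XO absorbance ratio 573/405 nm.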
TDP1 cell CPT: growth inhibition of DT40 Tdp1-/-;hTDP1 cells with camptothecin (screen for TDP1 inhibitors); hit rate 12% among 420,000; Potency, µM (series often up to 46.2 µM), most hits filed as inhibitors; chicken DT40 Tdp1-/-;hTDP1 cells + 20 nM CPT, ATP luminescence, 48 h; AID 686979; also: nearly all actives have a fitted effect of over 55% in size
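Cell growth measured by CellTiter-Glo luminescence after a minimum 48 h, 37 C compound exposure with 20 nM CPT in Tdp1-knockout DT40 cells stably expressing hTDP1, seeded 400/well; qHTS titration format.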
HT1080 IDH1KD tx: toxicity to HT-1080 IDH1 knockdown cells (counter line); AID 686971; HT-1080 IDH1 knockdown viability, ATP luminescence, 48 h; Potency, µM (titrated, usually from 46.1 µM), hits mostly cytotoxic; hit rate 2% among 360,000
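CellTiter-Glo luminescence after 48 h compound exposure at 37 degrees C of IDH1-knockdown HT-1080 cells in 5% FBS RPMI. %Activity scaled between DMSO wells and cell-free media wells, with curves fitted and assigned curve classes.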
DT40 TDP1 no CPT: qHTS for Inhibitors of human tyrosyl-DNA phosphodiesterase 1 (TDP1): qHTS in cells in absence of CPT. DT40 Tdp1-/- hTDP1 cells, no CPT, ATP luminescence, 48 h. Potency, µM (titrated, usually from 46.2 µM), hits mostly inhibitors. hit rate 15% among 420,000. AID 686978, 2013; also: nearly all actives have a fitted effect of over 55% in size
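Seeded 400 DT40-hTDP1 cells/well (vehicle DMSO, no 20 nM CPT); pinned compounds; ≥48 hr at 37 °C; CellTiter-Glo luminescence as viability measure.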
Hits are given with their value; . = inactive; ? = inconclusive; / = no result shown; [ ] = another dose, or the depositor's remark. Unless noted, calls follow the shape of the dose curve; as a rule, active = well fitted curve in the direction sought with a large enough effect; inconclusive = small, poorly fitted or top-dose-only effect, or another doubt; inactive = no such curve, though single readings can be large; an effect the other way counts as inactive or inconclusive.

SMILES	IL-1B inflam inh	HT1080NT lethal	ALOX12 inh	TDP1 cell CPT	HT1080 IDH1KD tx	DT40 TDP1 no CPT
Cc1nc2sc(C(c3cccs3)N3CCN(Cc4ccccc4)CC3)c(O)n2n1 (stereo not given)	.	.	.	23µM	.	.
CC(=O)c1ccc(N2CCN(C(=O)CCS(=O)(=O)c3ccc4c(c3)CCN4C(C)=O)CC2)cc1	.	.	.	21µM	.	?
CC1CCC2(CC1)NC(=O)N(CC(=O)NC1CCCC1)C2=O (stereo not given)	/	/	.	/	/	/
C[C@@H](NC(=O)c1cnccn1)c1onc(-c2ccccc2)c1C(=O)O	/	/	.	/	/	/
CCCCCCCCCCCCOC(=O)C[N+](C)(C)C	/	.	?	.	.	.
CCn1c(=O)c(CCC(=O)N2CCN(c3ccccn3)CC2)c(C)c2c(C)nn(-c3ccccc3)c21	.	?	.	16µM	.	21µM
CCCCC1CC(CSC(=N)N)OC1=O (stereo not given)	.	.	?	?	.	?
Cc1nc(C)c(/C(O)=C/c2nc3ccccc3oc2=O)s1	.	.	.	8.2µM	.	10µM
COc1cc(Cn2c3ccc(NC(=O)NCCc4ccccc4)cc3c(=O)n2C)ccc1F	.	.	.	?	.	?
Cc1nc2ccccc2n2c(-c3ccccc3)c3c(=O)n(C)c(=O)n(C)c3c12	.	.	.	?	.	15µM
CC(=O)c1ccc(C(=O)Nc2ccc(N3CCOCC3)cc2)cc1	.	.	.	.	.	.
COc1ccc(CCC(=O)N2CCC3(CC2)NC(=O)N(c2cccc(Cl)c2)N3)cc1	/	/	2µM	/	/	/
O=C(Nc1cccnc1)N1CC2ON=C(C(=O)N3CCOCC3)C2C1 (stereo not given)	/	/	.[6.33 µM]	/	/	/
CC1(C(=O)N2CCCC2C(=O)Nc2cccc(-n3cccn3)c2)CC1 (stereo not given)	/	/	.	/	/	/
FC(F)(F)c1cccc(Cc2noc(CN3CCC(c4ccncc4)CC3)n2)c1	.	.	.	5.8µM	.	7.3µM
CC(=O)Nc1cccc(C(=O)/C=C/c2ccc(F)cc2)c1	-192	.	.	2.3µM	12µM	4.6µM
CC(C)(C)CC(=O)Nc1nnc(C2CC(=O)N(c3ccc(Cl)cc3)C2)s1 (stereo not given)	/	/	.	/	/	/
CCN(CCO)c1ccc(NC(=S)Nc2cccc(S(=O)(=O)N(C)C)c2)cc1	.	.	.	.	?	?
Cc1noc(-c2ccc(C(F)(F)F)cc2)c1NC(=O)Nc1ccc(Cl)cc1	-53	?	.	4.6µM	?	3.7µM
COc1cc(CNCCN2CCOCC2)ccc1OCc1ccccc1Cl	.	.	?	?	.	18µM
COc1cccc(S(=O)(=O)N(C)C[C@@H]2Oc3ncc(C#CCN(C)C)cc3C(=O)N([C@H](C)CO)C[C@H]2C)c1	.	.	.	.	.	?
CCN(CC)c1ccc(-c2nc(-c3ccccn3)no2)cc1[N+](=O)[O-]	/	/	.	.	/	16µM
CSc1ncc(CN2CCc3c([nH]c4ccccc34)C2C(C)(C)C)cn1 (stereo not given)	.	.	.	?	.	23µM
COCCNC(=S)N1C[C@H]2CON(C)[C@H]2C[C@H]1c1ccccc1Br	/	/	.	/	/	/
O=S(=O)(NCc1nnnn1-c1ccccc1)c1ccccc1	/	/	.	/	/	/
SMILES	IL-1B inflam inh	HT1080NT lethal	ALOX12 inh	TDP1 cell CPT	HT1080 IDH1KD tx	DT40 TDP1 no CPT
CN(C)c1ncc2nc(-c3cccs3)c(=O)n(Cc3cccs3)c2n1	/	/	.	.	/	.
O=[N+]([O-])c1ccc(CSCc2ccc([N+](=O)[O-])cc2)cc1	.	.	.	.	.	.
CC1CCN(C(=O)c2ncn3c2c(=O)[nH]c2cccnc23)CC1	.	.	.	.	.	.
CCCCOc1ccc(NC(=O)C(C)Sc2ncnc3nc[nH]c23)cc1 (stereo not given)	/	/	.	/	/	/
Cc1cccc(Cn2c(CNS(=O)(=O)c3ccc(Cl)s3)nc3cccnc32)c1	/	/	.	?	/	?
CC(/C=C/c1cccc([N+](=O)[O-])c1)=N\NC(=O)c1ccncc1	.	.	.	?	.	23µM
CC(C)(C)OC(=O)C[C@H]1C/C=C\C[C@H](CC(=O)N(CCO)Cc2ccccc2)C(=O)NC[C@H](c2ccccc2)OC1=O	.	.	.	16µM	.	?
CCOC(=O)C1CCN(Cc2ccc(O)c3ncccc23)CC1	.	?	?	4.6µM	.	3.7µM
CCOCCn1ccc2c(OCC(=O)Nc3cc(OC)ccc3OC)cccc2c1=O	.	.	.	?	.	9.2µM
Cc1cc(C)cc(-n2ccn3c(CCCC(=O)NCc4cccs4)nnc3c2=O)c1	/	/	.	/	/	/
CCN(CC)C(=O)[C@H]1CC(CC(=O)NCCCN(C)C)C(=O)N2CCc3c([nH]c4ccccc34)[C@]12C (stereo not given in full)	.	.	.	.	.	.
COc1ccc(/C=N/n2cnc3scc(-c4cccs4)c3c2=O)cc1OC	.	.	.	18µM	.	?
COc1cccc(CN2CCC3(CC2)CC(O)CCO3)c1 (stereo not given)	/	/	.	/	/	/
COc1ccc(NC(=O)CSc2nc3n[nH]c(C)c3c(=N)n2-c2ccc(Cl)c(C)c2)cc1OC	.	.	/	.	.	?
CCC(CO)Oc1cc(NCc2cccc(O)c2)c2ncn(C(C)C)c2c1 (stereo not given)	.	.	.	23.1µM	.	?
c1ccc(-c2noc(-c3ccn4c(CN5CCSCC5)nnc4c3)n2)cc1	/	/	.	/	/	/
COc1ccc(OC)c(/C=N\NC(=O)CC(=O)NCCc2ccccc2)c1	.	.	.	.	.	.
Cc1c2c(cc3c1[nH]c1ccccc13)C=NCC2	-73.0	.	.	?	?	23.1µM
O=Cc1s/c(=N\S(=O)(=O)c2ccccc2)n(CCCCl)c1Cl	-101.5	7.31µM	?	0.517µM	7.31µM	0.731µM
COC(=O)Cn1c(=NC(=O)c2ccc(OC)cc2)sc2cc(OC)ccc21	.	.	.	?	.	9.2µM
Cc1ccccc1-c1nc2c(s1)CCc1onc(-c3ccc(Cl)cc3)c1-2	.	.	.	.	.	.
CCC(Sc1nc2nccnc2c(=O)n1Cc1ccc(F)cc1)C(=O)NC1CCCCC1 (stereo not given)	/	/	.	21µM	/	?
CCc1ccc(/C=C2\SC(=S)N(CCC(=O)NCCCN3CCOCC3)C2=O)cc1	-87.9	?	?	?	?	?
CC(=O)Nc1cc(-c2ccccc2)ccc1O	.	.	?	21µM	.	?
Cc1nc(Cl)sc1C(=O)Nc1cccc(C(F)(F)F)c1	.	.	.	.	.	.
CCc1nc(SCC(=O)Nc2cc(C)on2)c2c(=O)n(C)c(=O)n(C)c2n1	.	.	.	?	.	?
CN(C)CCCN(C(=O)c1cccc(C(F)(F)F)c1)c1nc2ccc(F)cc2s1	/	/	35µM	/	/	/
